Activity calls are given as the source filed them. Unless noted, the rule behind the calls is not given here.
Experiments:
[1] = anti-His antibody binders, primary screen, artefact control for SMM control protein annotation, biochemical, small-molecule microarray, 635 nm fluorescence (AID 1128); details: anti-His Alexa647 antibody binding, higher = more signal;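 note: score merges feature fluorescence with signal-to-noise for each printed compound spot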
[2] = test system: Human papillomavirus type 1a E7 protein (residues 1-88); test: HPV1a E7 small-molecule binders, primary screen, biochemical, small-molecule microarray, residues 1-88, 635 nm (AID 1129); details: small-molecule microarray binding, fluorescence 635 nm; higher = more signal
[3] = molecular target: Focal adhesion kinase 1 (Homo sapiens) (UniProt Q05397); test: small-molecule microarray binders of FAK, primary screen, biochemical, 635/667 nm fluorescence, BSA, DTT (AID 1130); details: PTK2 binding, 635 nm fluorescence, higher = more signal;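 note: composite of spot emission at 667 nm and signal to noise over triplicate slides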
Chain of Focal adhesion kinase 1 (Homo sapiens) (Q05397 whole entry, looked up): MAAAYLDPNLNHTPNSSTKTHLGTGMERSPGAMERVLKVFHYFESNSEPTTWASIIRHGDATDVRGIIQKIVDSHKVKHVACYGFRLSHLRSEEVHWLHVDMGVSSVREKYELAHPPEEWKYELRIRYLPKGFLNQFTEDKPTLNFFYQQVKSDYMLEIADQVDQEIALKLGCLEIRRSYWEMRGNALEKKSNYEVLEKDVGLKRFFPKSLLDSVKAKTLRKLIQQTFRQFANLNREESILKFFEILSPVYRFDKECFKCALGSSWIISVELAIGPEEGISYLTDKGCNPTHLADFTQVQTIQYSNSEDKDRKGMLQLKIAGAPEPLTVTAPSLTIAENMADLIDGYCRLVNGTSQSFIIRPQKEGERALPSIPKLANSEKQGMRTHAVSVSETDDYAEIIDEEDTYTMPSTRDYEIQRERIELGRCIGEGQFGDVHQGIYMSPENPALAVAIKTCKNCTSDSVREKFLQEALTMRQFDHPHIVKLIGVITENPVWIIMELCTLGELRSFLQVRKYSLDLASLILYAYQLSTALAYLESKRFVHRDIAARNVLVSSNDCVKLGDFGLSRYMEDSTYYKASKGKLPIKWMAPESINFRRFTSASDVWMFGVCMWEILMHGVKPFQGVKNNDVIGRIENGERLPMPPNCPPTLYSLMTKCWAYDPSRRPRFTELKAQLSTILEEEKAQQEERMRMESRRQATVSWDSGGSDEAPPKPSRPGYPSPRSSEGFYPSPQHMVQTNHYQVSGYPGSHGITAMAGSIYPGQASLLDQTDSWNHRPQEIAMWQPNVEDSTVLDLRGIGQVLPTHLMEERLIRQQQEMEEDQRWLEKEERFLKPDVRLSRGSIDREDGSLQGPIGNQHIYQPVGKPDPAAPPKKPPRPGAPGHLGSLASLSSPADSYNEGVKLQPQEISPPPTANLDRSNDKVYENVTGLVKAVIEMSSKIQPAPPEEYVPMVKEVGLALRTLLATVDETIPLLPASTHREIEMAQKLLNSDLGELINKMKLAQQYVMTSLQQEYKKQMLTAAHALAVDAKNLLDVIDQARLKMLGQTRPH

[4] = test system: Fibrinogen (Alexa647-labelled); test: fibrinogen binders on compound microarrays, profiling panel, artefact control for SMM control-protein annotation, biochemical, small-molecule microarray, 635/667 nm fluorescence (AID 1131); details: fibrinogen-A647 binding fluorescence, higher = more signal;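 note: z-score merges 667 nm fluorescence with per-spot signal-to-noise over triplicate slides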
[5] = molecular target: Follistatin (Homo sapiens) (UniProt P19883); test: follistatin binders on small-molecule microarrays, primary screen, biochemical, small-molecule microarray, 635/667 nm fluorescence (AID 1132); details: FST binding, 635 nm fluorescence, higher = more signal
Chain of Follistatin (Homo sapiens) (P19883 whole entry, looked up): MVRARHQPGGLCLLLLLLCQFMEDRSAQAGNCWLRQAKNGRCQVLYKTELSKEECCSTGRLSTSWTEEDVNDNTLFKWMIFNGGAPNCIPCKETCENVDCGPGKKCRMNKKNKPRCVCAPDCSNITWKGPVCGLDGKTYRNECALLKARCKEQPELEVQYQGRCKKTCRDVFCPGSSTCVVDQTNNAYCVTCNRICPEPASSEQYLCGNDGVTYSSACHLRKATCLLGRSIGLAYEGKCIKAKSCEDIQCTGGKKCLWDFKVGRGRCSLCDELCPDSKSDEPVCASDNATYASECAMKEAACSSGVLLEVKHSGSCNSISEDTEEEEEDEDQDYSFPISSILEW

[6] = molecular target: Fibroblast growth factor 2 (Homo sapiens) (UniProt P09038); test: FGF2 binders on small-molecule microarrays, primary screen, biochemical, small-molecule microarray, 635/667 nm fluorescence (AID 1133); details: small-molecule microarray binding, FGF2, fluorescence 635/667; higher = more signal
Chain of Fibroblast growth factor 2 (Homo sapiens) (P09038 whole entry, looked up): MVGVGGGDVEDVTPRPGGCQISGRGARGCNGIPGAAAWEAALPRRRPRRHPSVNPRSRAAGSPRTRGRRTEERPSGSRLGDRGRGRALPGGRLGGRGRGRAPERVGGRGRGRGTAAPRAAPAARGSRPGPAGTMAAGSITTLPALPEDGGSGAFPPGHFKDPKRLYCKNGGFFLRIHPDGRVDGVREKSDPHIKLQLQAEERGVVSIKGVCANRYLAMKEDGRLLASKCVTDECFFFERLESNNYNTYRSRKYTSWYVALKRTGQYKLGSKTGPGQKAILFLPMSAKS

[7] = mitochondrial membrane potential change in A549 cells, profiling panel, cell-based, JC-1 fluorescence, basal, 24 h, 100 nL (AID 1138); details: higher = more signal;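 note: A549 lung adenocarcinoma cells under basal conditions with no added stimulus; test concentration not given here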
Lefty1 = Lefty1 binders on small-molecule microarrays, primary screen, biochemical, small-molecule microarray, 635/667 nm fluorescence (AID 1139); details: small-molecule microarray binding, fluorescence 635/667; higher = more signal
[8] = test system: wheat germ agglutinin (Triticum aestivum), Alexa647-labelled; test: wheat germ agglutinin binders on compound microarrays, profiling panel, artefact control for SMM control-protein annotation, biochemical, small-molecule microarray, 635/667 nm fluorescence (AID 1140); details: WGA-A647 binding, 635 nm fluorescence, higher = more signal;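 note: score merges 667 nm feature emission with signal to noise over triplicate slides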
[9] = molecular target: Luciferin 4-monooxygenase (Photinus pyralis) (UniProt P08659); test: firefly luciferase enzyme inhibitors, primary screen, biochemical, luminescence, purified enzyme, 2006 set (AID 1141); details: SteadyGlo luminescence, 30 min, higher = more signal, called active from +8 up or from −8 down;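 note: cell-free assay with purified firefly luciferase at 100 ng per well in PBS; test concentration not given here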
Chain of Luciferin 4-monooxygenase (Photinus pyralis) (P08659 whole entry, looked up): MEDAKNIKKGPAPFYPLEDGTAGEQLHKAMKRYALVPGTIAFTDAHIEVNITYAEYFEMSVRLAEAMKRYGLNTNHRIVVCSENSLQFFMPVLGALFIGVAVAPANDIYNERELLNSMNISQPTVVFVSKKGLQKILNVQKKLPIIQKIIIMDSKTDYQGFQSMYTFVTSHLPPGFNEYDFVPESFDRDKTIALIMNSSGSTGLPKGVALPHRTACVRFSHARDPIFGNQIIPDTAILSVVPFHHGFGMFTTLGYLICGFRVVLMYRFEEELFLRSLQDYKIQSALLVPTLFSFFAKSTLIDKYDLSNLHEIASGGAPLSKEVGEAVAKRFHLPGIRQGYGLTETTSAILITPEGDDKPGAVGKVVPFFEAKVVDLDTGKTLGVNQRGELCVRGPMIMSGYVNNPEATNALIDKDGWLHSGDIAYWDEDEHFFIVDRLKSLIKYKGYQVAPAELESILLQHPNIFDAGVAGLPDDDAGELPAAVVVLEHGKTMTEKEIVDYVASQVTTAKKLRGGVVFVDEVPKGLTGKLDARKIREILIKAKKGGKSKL

[10] = test system: Wnt5a (protein binding on small-molecule microarray); test: Wnt5a binders on small-molecule microarray, primary screen, biophysical, 635/667 nm fluorescence (AID 1142); details: 635 nm fluorescence, higher = more signal;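 note: fluorescence read at 667 nm with signal to noise per printed feature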
[11] = cell viability in Huh7 cells, primary screen, cytotoxicity control for HCV replication inhibitor project, CellTiter-Glo luminescence, basal, 48 h (AID 1143); details: Huh7 HCV replicon, higher = more signal, called active from +8 up or from −8 down;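 note: Huh7 hepatoma cells carrying a hepatitis C replication reporter with no stimulus; test concentration not given here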
[12] = P. aeruginosa biofilm formation inhibitors, primary screen, PAO1 strain, BacTiter-Glo luminescence, LB-PBS (AID 1144); details: 12 h, higher = more signal
[13] = CREB reporter modulators without forskolin, primary screen, cell-based, PC12, CRE-LacZ reporter, unstimulated (AID 1145); details: no forskolin, luminescence, 4.5 h, higher = more signal, called active from +8 up or from −8 down
[14] = CREB reporter modulators under forskolin, primary screen, cell-based, PC12, CRE-LacZ reporter, forskolin-stimulated (AID 1146); details: luminescence, 4.5 h, higher = more signal, called active from +8 up or from −8 down;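 note: PC12 cells with 6xCRE LacZ reporter stimulated by forskolin 10 µM; beta-galactosidase reporter signal reflecting CREB driven transcription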
[15] = molecular target: Streptavidin (Streptomyces avidinii) (UniProt P22629); test: streptavidin binders on small-molecule microarray, primary screen, artefact control for SMM compound annotation, biophysical, 635/667 nm fluorescence (AID 1147); details: streptavidin binding, higher = more signal;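 note: signal reflects streptavidin binding to arrayed compounds as a control protein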
Chain of Streptavidin (Streptomyces avidinii) (P22629 whole entry, looked up): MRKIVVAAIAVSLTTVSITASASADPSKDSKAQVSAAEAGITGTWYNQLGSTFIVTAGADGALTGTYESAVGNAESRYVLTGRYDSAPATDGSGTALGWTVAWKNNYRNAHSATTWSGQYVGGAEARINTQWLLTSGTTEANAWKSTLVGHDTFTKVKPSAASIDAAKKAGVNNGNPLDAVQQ

[16] = small-molecule binders of probe aInhba, primary screen, biochemical, small-molecule microarray, 635/667 nm fluorescence (AID 1148); details: higher = more signal;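 note: score merges 667nm spot fluorescence with signal-to-noise for antibody binding to printed compounds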
Torsin-1A (Homo sapiens) [17] = molecular target: Torsin-1A (Homo sapiens) (UniProt O14656); test: torsin A binders from cell lysate, primary screen, small-molecule microarray, wild-type, 635/667 nm (AID 1149); details: COS7 hTOR1A-WT lysate, 635 nm fluorescence, higher = more signal
Chain of Torsin-1A (Homo sapiens) (O14656 whole entry, looked up): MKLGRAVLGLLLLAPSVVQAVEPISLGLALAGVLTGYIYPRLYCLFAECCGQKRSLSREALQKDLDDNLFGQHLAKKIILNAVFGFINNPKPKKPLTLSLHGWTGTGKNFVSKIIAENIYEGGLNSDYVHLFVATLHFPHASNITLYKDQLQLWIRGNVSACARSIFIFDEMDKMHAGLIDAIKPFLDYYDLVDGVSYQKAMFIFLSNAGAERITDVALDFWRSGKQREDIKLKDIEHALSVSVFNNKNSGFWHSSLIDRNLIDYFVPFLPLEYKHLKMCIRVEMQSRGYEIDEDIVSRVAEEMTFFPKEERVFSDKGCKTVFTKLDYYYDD

Torsin-1A (Homo sapiens) [18] = molecular target: Torsin-1A (Homo sapiens) (UniProt O14656); test: small-molecule binders of mutant TOR1A in lysate, primary screen, cell lysate, small-molecule microarray, COS7 lysate, 635/667 nm fluorescence (AID 1150); details: COS7 hTOR1A mutant lysate, 635 nm fluorescence, higher = more signal;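 note: score pools 667 nm emission and signal to noise measuring lysate protein binding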
[19] = test system: Sonic hedgehog protein (Shh); test: small-molecule binders of Shh protein, primary screen, biochemical, small-molecule microarray, 635/667 nm fluorescence (AID 1151); details: small-molecule microarray binding, 635 nm fluorescence; higher = more signal;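 note: Shh protein binding to compounds spotted on small-molecule microarray slides; score combines spot fluorescence intensity with signal-to-noise across triplicate slides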

Row | Compound | composite z-score [1] | composite z-score [2] | composite z-score [3] | composite z-score [4] | composite z-score [5] | composite z-score [6] | z-score [7] | composite z-score (Lefty1) | composite z-score [8] | z-score [9] | composite z-score [10] | z-score [11] | z-score [12] | z-score [13] | z-score [14] | composite z-score [15] | composite z-score [16] | composite z-score (Torsin-1A (Homo sapiens) [17]) | composite z-score (Torsin-1A (Homo sapiens) [18]) | composite z-score [19]
1 | O=C(NCC(F)(F)F)[C@@H]1c2ccccc2C(=O)N(Cc2ccc(OC(F)(F)F)cc2)[C@H]1c1ccc(CO)cc1 | 0.191 | -0.0826 | 0.518 | -0.344 | 1.02 | 0.45 | 0.845 | 0.713 | 0.444 | 1.36 (inactive) | 0.119 | -2.41 (inactive) | -0.652 (inactive) | 0.531 (inactive) | 0.118 (inactive) | -0.176 | -0.0672 | 0.176 | -0.0108 | 1.74
2 | CC(C)N1C(=O)C[C@@](C(=O)NCCCN(C)C)(c2ccc([N+](=O)[O-])cc2)[C@H]1c1ccc(CO)cc1 | -0.616 | -0.605 | -0.519 | 0.47 | 0.316 | 0.875 | -0.488 | -0.0831 | -0.0539 | -0.287 (inactive) | -0.0942 | -1.38 (inactive) | 0.574 (inactive) | 0.764 (inactive) | 0.0255 (inactive) | -0.36 | -0.157 | -0.0639 | 0.46 | 0.249
3 | COC(=O)[C@@]1(Cc2ccc(OC)cc2)[C@H]2c3cc(C(=O)N(C)C)n(Cc4ccc(Cl)c(C(F)(F)F)c4)c3C[C@H]2CN1C(=O)c1ccccc1 | 1.99 | 1.22 | 0.71 | 0.982 | 0.655 | -0.451 | 0.0187 | -0.68 | 1.22 | 1.65 (inactive) | 0.758 | -2.81 (inactive) | 0.275 (inactive) | 2.87 (inactive) | 2.18 (inactive) | 0.725 | 0.515 | -0.213 | 0.234 | -0.988
4 | O=C1O[C@@H](c2ccccc2)[C@@H](c2ccccc2)N2[C@@H](c3ccccc3OCCO)[C@]3(C(=O)Nc4ccc(C#CCCO)cc43)[C@@H](C(=O)N3CCCCCCC3)[C@H]12 | 3.38 | 1.3 | 4.83 | 0.958 | 1.55 | 1.14 | 0.163 | 1.87 | 1.74 | 0.205 (inactive) | 2.37 | -3.74 (inactive) | -0.163 (inactive) | 0.245 (inactive) | 0.337 (inactive) | 4.08 | 2.42 | 3.06 | 2.96 | 1.78
5 | CCCCCCc1nc(-c2cc(C)c(OC)c(C)c2)c(C)c2c1[Si](C(C)C)(C(C)C)OC2 | -0.351 | 0.0093 | 0.126 | -0.273 | 0.204 | -0.18 | -0.522 | 0.195 | -0.496 | 0.325 (inactive) | 0 | -3.03 (inactive) | -0.892 (inactive) | 0.148 (inactive) | -0.101 (inactive) | 0.273 | -0.128 | 0.0704 | -1.06 | 0.186
6 | CCCC[C@@H](O)C1=C(COc2ccccc2)C[C@H]2C(=O)N(C)C(=O)[C@H]2[C@H]1CO | 0.0713 | -0.231 | 0.713 | -0.247 | 0.129 | -0.16 | 0.708 | 0.0695 | -0.488 | -0.475 (inactive) | -0.339 | -1.22 (inactive) | -1.24 (inactive) | 2.49 (inactive) | -0.94 (inactive) | -0.803 | -0.102 | -0.631 | 0.596 | 0.406
7 | COCCOC(=O)N1C(=O)[C@@]2(c3cc(C#CC4(O)CCCCCC4)ccc31)[C@H](c1ccc(O)cc1)N1[C@H](c3ccccc3)[C@H](c3ccccc3)OC(=O)[C@H]1[C@@H]2C(=O)NC[C@H](O)c1ccccc1 | 0.496 | 1.16 | 0.987 | 0.87 | 1.26 | 1.64 | -0.939 | 1.28 | 0.733 | -0.001 (inactive) | 0.677 | -1.48 (inactive) | -0.277 (inactive) | 0.712 (inactive) | -0.61 (inactive) | 0.383 | -0.125 | 0.116 | 1.09 | 1.21
8 | C=CCC(OC(C)=O)[C@@H]1[C@@H](N(Cc2ccc(-c3ccccc3)cc2)C(=O)Cc2ccc(F)cc2)c2cc(OCCCO)ccc2N1C(=O)Cc1ccc(OC)cc1 (stereo not given in full) | -0.148 | -0.212 | 0.328 | 0.397 | 0.508 | -0.472 | 0.626 | -0.0463 | 0.687 | -0.51 (inactive) | 0.205 | 0.145 (inactive) | 0.729 (inactive) | 1.25 (inactive) | 1.1 (inactive) | 0.586 | -0.128 | 0.106 | -0.751 | 0.164
9 | COc1ccc(-c2nc(-c3ccccc3)c3c(c2C)CO[Si]3(C(C)C)C(C)C)cn1 | -0.479 | 0.081 | 0.268 | -0.579 | 0.16 | 0.639 | -0.0772 | 0.402 | 0.0463 | 0.431 (inactive) | 0.0934 | -0.483 (inactive) | 0.338 (inactive) | -0.607 (inactive) | 0.315 (inactive) | 0.188 | -0.0494 | 0.14 | -0.129 | 0.848
10 | C=C(C)c1cc2c(c(CCCCCC)n1)[Si](C(C)C)(C(C)C)OC2 | 0.18 | -1.15 | -0.534 | -1.93 | -0.522 | -1.45 | -1.17 | -0.174 | -1.19 | 0.903 (inactive) | -0.712 | -0.342 (inactive) | 0.582 (inactive) | 0.367 (inactive) | 0.0246 (inactive) | -1.01 | -0.159 | -1.74 | -1.05 | -0.351
